# Assay outcomes from PubChem.
# Sampled rows, rich in hits. Any-hit rate of the full collection: about 0.85%.
# GLS inhibitor: qHTS for Inhibitors of Glutaminase (GLS) | Potency, µM (series often up to 45.5 µM), for inactives: at the top dose activity change, negative = inhibition, most hits filed as inhibitors | GLS enzymatic activity, qHTS titration | AID 624170, 2012 | Glutaminase kidney isoform, mitochondrial (Homo sapiens), O94925 | 410,000 compounds, 0.21% hits; further: potency means the concentration at half of the fitted maximal effect; on the % scale 0 is the no-effect control and ±100 the full control effect
#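 Read-out is an Amplex red fluorescence increase coupled through glutamate oxidase and HRP, measured before and after 30 min room-temperature incubation. hKGA is in 45 mM KH2PO4 (pH 8.2) with 0.02% Tween-20; glutamine added as 1mM solution.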
# Glioma ERSR ind: qHTS for Inducers of the Endoplasmic Reticulum Stress Response (ERSR) in Human Glioma: qHTS; U87-MG GRP78 promoter luciferase reporter, 16 h; 420,000 compounds, 0.02% hits; Potency, µM, without a hit: at the top dose activation, most hits filed as activators; further: potency means the concentration at half of the fitted maximal effect; series mostly up to about 76 µM; % of control where 0% means no effect; nearly all actives have a fitted effect of over 35% in size
#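 Stably transfected U87-MG human glioma cells carrying a GRP78-based luminescent sensor were seeded at 1000 cells/well, pin-dosed with compounds and incubated 16 h. Luciferase reagent was then added, and end-point luminescence was read after 10 min at room temperature.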
# CCT chaperon mod: High-Throughput Screening for Modulators of Cytosolic Chaperonin Activity; AID 651819, 2012; purified chaperonin ATPase assay, HTRF ADP detection, 30 min; 360,000 compounds, 0.3% hits; activity change, % (no concentration beside the values), hits read low; in the data active means activity change below about -30%; further: on the % scale 0 is the no-effect control and ±100 the full control effect
#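 TRiC at 40 or 20 nM final (batch-dependent) in 30 mM Tris pH 7.4, 100 mM KCl, 5 mM MgCl2, 1 mM DTT, with compound at single 76 uM and 10 uM ATP, 30 min at 37 deg C. ADP detected by HTRF Transcreener, 665/615 ratio.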
# Akt phos inh: HTS Assay for Inhibitors of Akt Phophorylation: Primary Screen. Neuro2A IGF-stimulated pAkt S473 HTRF, 20 min; hits give low values. activity change, % for hits at 50 µM. 360,000 compounds, 0.32% hits; in the data active means activity change below about -80%; further: on the % scale 0 is the no-effect control and ±100 the full control effect
#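 Single-point screen (50 µM final compound) in Neuro2A cells stimulated 20 min with 6 nM IGF at 37 deg C. After lysis, Ser473-phosphorylated Akt read by HTRF (ex 330 nm, em 615/665 nm) as the 665/615 ratio.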
# IDH1 R132H inh: qHTS for Inhibitors of mutant isocitrate dehydrogenase 1 (IDH1): qHTS. Isocitrate dehydrogenase [NADP] cytoplasmic (Homo sapiens), O75874. IDH1-R132H enzyme, NADPH consumption, diaphorase/resazurin fluorescence. Potency, µM (series often up to 76.6 µM), inactives show at the highest dose activity change, negative = inhibition, most hits filed as inhibitors. 390,000 compounds, 0.093% hits; further: potency means the concentration at half of the fitted maximal effect; on the % scale 0 is the no-effect control and ±100 the full control effect; nearly all actives have a fitted effect of over 65% in size
#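 IDH1-R132H (0.5 ug/mL dispensed) in pH 7.5 Tris buffer was preincubated 30 min with compound, then given a substrate mix of 0.016 mM NADPH and 2 mM alpha-KG for 80 min at room temperature; remaining NADPH was read by diaphorase/resazurin fluorescence.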
# Mm-Cpn inhibitor: Inhibitors of TCP-1 ring complex (TRiC) of Methanococcus maripaludis (MmCpn): qHTS; 330,000 compounds, 0.031% hits; Potency, µM (highest dose often 76.9 µM), without a hit: at the highest dose activity, negative = inhibition, usual class: inhibitors; Chaperonin Mm-Cpn (Methanococcus maripaludis); AID 504842, 2011; purified Mm-Cpn ATPase, ADP Transcreener TR-FRET; further: potency means the concentration at half of the fitted maximal effect; on the % scale 0 is the no-effect control and ±100 the full control effect; nearly all actives have a fitted effect of over 80% in size
#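 Compound-treated chaperonin, 25 nM final, turns over 10 uM ATP at 37°C for 30 min following a 10 min preincubation; ADP generated competes with ADP-d2 for Eu-cryptate antibody, lowering FRET.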
# An asterisk follows results filed as active; i = inactive; / = no result shown; [ ] = another dose, or the depositor's remark. Unless noted, the call rests on the fitted dose curve; in most records, active means well fitted curve in the direction sought with a large enough effect; inconclusive means small, poorly fitted or top-dose-only effect, or another doubt; inactive means no such curve, though single readings can be large; an effect the other way counts as inactive or inconclusive.
SMILES,GLS inhibitor,Glioma ERSR ind,CCT chaperon mod,Akt phos inh,IDH1 R132H inh,Mm-Cpn inhibitor
Cc1ccccc1C(=O)N1CCc2c(cnc(C)c2CNC(=O)c2ccc3c(c2)OCO3)C1,/,-4%,/,/,/,/
c1ccc(CCc2nnc3n2CCN(Cc2ccc4ccccc4n2)CC3)cc1,/,-2%,/,/,/,/
CC1=C(C(=O)OC(C)C)C(c2ccc(Cl)cc2)n2c(s/c(=C\c3ccc(OCC(=O)O)cc3)c2=O)=N1 (configuration not stated),11µM*,-2%,-2,i,2%,1%
COc1cc(=O)n2c(c1C(=O)N(C)Cc1nccs1)CCN(Cc1cccc(F)c1F)CC2,/,-3%,/,/,/,/
COC(=O)[C@@]12CCCN1[C@H](c1ccc(-c3ccc4c(c3)OCO4)c(OC)c1)[C@H]1C(=O)N(C)C(=O)[C@H]12,2%,0%,1,i,-6%,1%
Cc1nnc(SCC(=O)NCc2ccco2)n1Cc1ccccc1,-1%,-4%,1,i,5%,0%
Cc1ccccc1CNC(=O)c1c(C)oc2c1C1=NCCN1C=N2,4µM*,-3%,/,/,13%,/
Cc1ccc(N2C(=O)[C@@H]3Cc4ccccc4CN3C2=O)cc1,-9%,1%,-1,i,0%,0%
COc1ccccc1C(=O)N1CCOc2ccc(C(C)(O)CCn3cccn3)cc2C1 (configuration not stated),/,0%,/,/,/,/
Cc1ccc(-n2c(Cc3cccc4ccccc34)n[nH]c2=S)c(C)c1,10µM*,-6%,-9,i,-6%,0%
CCOC(=O)C1CCCN(C(=O)c2cnn(-c3nccc(-c4cc(C)sc4C)n3)c2C)C1 (configuration not stated),/,0%,/,/,/,/
Cc1cc(C)c2[nH]c(=O)c(CN(Cc3nnnn3C3CCCC3)C3CCCCC3)cc2c1,5%,-3%,-4,i,1%,-2%
CC(C)CN1CCNC(=O)C1CC(=O)NCCc1ccc(C(F)(F)F)cc1 (configuration not stated),1%,-6%,-1,i,0%,32µM*
Cc1ccc(NC(=O)Cn2c(=O)n(CCCCC(=O)NCc3ccco3)c(=O)c3ccccc32)cc1,7%,-4%,-1,-113%*,-1%,2%
CCOc1cc(C2c3c(-c4ccccc4O)n[nH]c3C(=O)N2Cc2cccnc2)ccc1O (configuration not stated),20%,5%,/,/,7%,/
O=C(Nc1nnc(SCC(=O)N2CCCCC2)s1)C1CCCCC1,6%,-2%,-60*,i,1%,-4%
CCCCCC(=O)Nc1cc(S(=O)(=O)N2CCCCC2)ccc1N1CCCCC1,4%,-1%,1,i,4%,/
Cc1ccc(NCC(=O)N=Nc2c(O)[nH]c3ccc([N+](=O)[O-])cc23)cc1,5%,40µM*,-3,i,0%,-3%
COc1ccc(Cl)cc1NC(=O)NC1CCCCC1,7%,4%,-3,-127%*,5%,1%
O=c1oc2c3c4c(cc2c(C(F)(F)F)c1CCN1CCOCC1)CCCN4CCC3,8%,-4%,0,-109%*,2%,1%
COc1ccccc1Cc1c(-c2ccc(F)cc2)nc2c(C)cc(Br)cn12,1%,35µM*,-3,i,/,/
O=c1c2cc(F)ccc2sn1-c1ccccc1,7.1µM*,-10%,0,i,-20%,-5%
